# LGR2 inh – blocks bursicon-induced cAMP signaling via Drosophila LGR2 | 380,000 tested, 0.35% active | HEK293 LGR2, CRE-luciferase, bursicon-stimulated, 4 h | inhibition, % at 9.99 µM | AID 720647;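 active = drop in luminescence signal, shown as inhibition above about 50% in the replicate tests, limit read from the data, passing the limit was not always enough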;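 note: agonist challenge used bursicon conditioned medium at about half maximal strength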
# aDG glyco act – increases alpha dystroglycan glycosylation. activation, % at 10 µM. Pro5-aDG cells, alpha-DG glycosylation AlphaScreen (IIH6); 0% Pro5, 100% B10-LARGE cell signal. 360,000 tested, 0.22% active;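 active = activation of at least 8% versus controls, or a plate z-score of at least 8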;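 note: Pro5 are CHO cells carrying HIG-tagged alpha-DG that lacks glycosylation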
# TROY signal inh – blocks TROY-dependent signaling in reporter cells; Q293 LMP1-TROYcd NF-kB luciferase reporter, 4 h; 360,000 tested, 0.98% active; AID 1347056; inhibition, % at 10 µM;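 active = compounds whose plate-normalised and pattern-corrected inhibition of the luciferase reporter signal at the single screening dose is 50% or more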
# HSP90 inh – inhibitors of HSP90 luciferase refolding in rabbit reticulocyte lysate; inhibition, % at 5.6 µM; 290,000 tested, 0.91% active; luciferase refolding luminescence, 3 h;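 active = inhibition above the screen-wide mean plus 3 SD, computed separately per campaign, cut at about 16% in these data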;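 note: 0% = DMSO wells and 100% = 60 µM geldanamycin wells; inhibitors lower the luminescence because luciferase stays unfolded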
# TWEAK-Fn14 inh – TWEAK-Fn14 signaling inhibition; AID 1159606; TWEAK-stimulated Fn14 reporter cells, luciferase luminescence, 8 h; inhibition, % at 10 µM; 360,000 tested, 2% active; in the data active = inhibition above about 50%
# EBV LMP1 NFkB – Epstein-Barr LMP1 NF-kappaB reporter inhibition; LMP1-induced NF-kappaB luciferase reporter cells, luminescence; inhibition, % at 12.5 µM; 350,000 tested, 0.69% active; in the data active = inhibition above about 41%;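 note: 0% = neutral control wells and 100% = reference inhibitor control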
# * hit, by the source's call; ? = inconclusive; · = no result given; ! = not active in a repeat. Most compounds without a hit are left out; they make up all but 2.6% or so of the library.
SMILES,LGR2 inh,aDG glyco act,TROY signal inh,HSP90 inh,TWEAK-Fn14 inh,EBV LMP1 NFkB
C[C@@H]1CCCCO[C@H](CN(C)CC2CC2)[C@H](C)CN([C@@H](C)CO)C(=O)c2cc(NS(=O)(=O)c3ccccc3)ccc2O1,-8.1,·,·,·,·,·
COc1ccccc1-c1csc2ncnc(Sc3nnnn3C)c12,17.0,0.0,-8.2,·,22.6,5.9
COc1ccc(CC(C)NCC(O)c2ccc(O)c(NC=O)c2)cc1 (configuration not stated),-0.9,-0.3,3.0,·,-40.8,61.1*!
CCC(C)c1ccc(C(C)NC(=S)NCc2ccc(F)cc2)cc1 (configuration not stated),6.6,1.0,40.2,-0.1,6.3,-1.5
Cc1ccccc1NCc1ccc(O)c2ncccc12,13.7,-0.1,20.6,-1.4,58.8*,-10.2
COc1ccc(C(=O)Nn2c(C)nc3ccccc3c2=O)cc1OC,8.3,-0.1,59.2*,-2.5,-7.8,7.1
C=CC(C)(C)c1c(O)c(CC=C(C)C)c(O)c2c(=O)c3ccc(O)c(O)c3oc12,·,0.0,46.4,·,76.5*,34.0
Cc1csc(NC(=O)c2ccc(S(=O)(=O)N3CCCC3)cc2)n1,-24.8,0.0,-29.8,-3.2,0.8,-1.1
CO[C@@H]1CN(C)C(=O)c2ccc(NC(=O)Nc3ccccc3)cc2OC[C@@H](C)N(C(=O)CC2CC2)C[C@@H]1C,-12.7,·,·,·,·,·
O=C(Nc1ccccc1)c1cc(C2CCCN(C(=O)CCc3ccccc3)C2)on1 (configuration not stated),·,0.1,11.7,·,3.1,·
COc1ccc(CN(C)C[C@@H]2Oc3c(NS(=O)(=O)c4ccc(OC)cc4)cccc3C(=O)N([C@@H](C)CO)C[C@H]2C)cc1,9.5,·,·,·,·,·
Cc1cc(C)nc(Nc2nc3ccccc3o2)n1,-19.7,0.1,-31.2,-3.7,-16.6,-12.5
Cc1cc(C(=O)COC(=O)c2ccc[nH]c2=O)c(C)n1C1CC1,2.9,-0.1,19.4,5.5,30.7,2.1
O=C1CC(N(CCc2ccccc2)C(=S)Nc2ccccc2)C(=O)N1c1ccc(Br)cc1 (configuration not stated),30.3,3.4,46.6,-3.1,78.6*,4.9
CO[C@H]1CN(C)C(=O)c2ccc(NC(=O)c3cccc(Oc4ccccc4)c3)cc2OC[C@H](C)NC[C@@H]1C,15.4,·,·,·,·,·
S=C(NNc1ccnc2cc(Cl)ccc12)Nc1ccccc1Cl,-6.8,5.8,66.0*,2.3,63.9*,21.0
N#C[C@@H]1[C@H](c2ccc(C3=CCCCC3)cc2)[C@@H](CO)N1C(=O)Cc1ccncc1,1.5,·,·,·,·,·
O=[N+]([O-])c1ccc(N2N=C(c3ccccc3)CC2c2ccccc2O)cc1 (configuration not stated),-7.7,0.4,59.9*,3.8,81.4*,5.7
O=[N+]([O-])c1ccc(Sc2ccncn2)c([N+](=O)[O-])c1,?,-0.2,40.9,·,76.7*,26.2
COC(=O)c1sc(NC(=O)c2cc3c(s2)CCCC3)nc1C,·,-0.2,-10.3,11.4,11.6,-40.4
COc1cc(OC)c2c(-c3cccc(-c4ccc(N(C)C)cc4)c3)cc(=O)oc2c1,-6.0,-0.6,44.3,·,52.4*,14.4
COc1cc(Cn2c3ccc(NC(=S)NCc4ccc(C)cc4)cc3c(=O)n2C)ccc1F,-1.0,0.2,58.5*,·,73.4*,·
COCc1cc(=O)[nH]c(Nc2nc3ccc(C)cc3o2)n1,·,1.6,-23.8,-1.1,106.3*,2.0
C(=C\c1ccccc1)/CN1CCN(C(c2nnnn2-c2ccc3c(c2)OCCO3)C2CC2)CC1 (configuration not stated),-16.1,-0.4,21.8,·,57.6*,·
CC(=O)c1ccc(NC(=O)CCC(=O)OCC(F)(F)C(F)F)cc1,·,-0.1,22.4,16.6*,-6.4,1.9
SMILES,LGR2 inh,aDG glyco act,TROY signal inh,HSP90 inh,TWEAK-Fn14 inh,EBV LMP1 NFkB
CCC(=O)NNc1ncnc2c1cnn2-c1ccccc1,0.2,0.0,-2.2,1.8,7.5,-8.2
Cc1cc(C)nc(Nc2nc(C(N)Cc3ccc(C(F)(F)F)cc3)cs2)n1 (configuration not stated),3.8,1.9,-4.3,·,-110.4,·
O=C(C[C@@H]1C=C[C@@H](NC(=O)C2CCC2)[C@H](CO)O1)NC1CCCCC1,-1.9,·,·,·,·,·
CC(C)(C)NCC(=Cc1ccccc1)C(=O)c1ccccc1,72.5*,-0.3,21.2,·,99.3*,87.1*
Cc1cc(-c2nc3cc(F)ccc3s2)ccc1N,64.2*,0.1,34.2,·,75.2*,11.3
CCCC(=O)OC/C(O)=C(\C#N)c1nc2ccccc2[nH]1,16.1,-0.6,-0.7,-0.6,9.5,1.2
COc1ccc2c(c1)c1c(c(=O)n(-c3ccc(C)cc3)c(=O)n1CC(=O)NCC1CCCO1)n2C (configuration not stated),4.4,-0.1,5.7,·,13.8,3.2
Cn1c(N2CCN(c3ccccn3)CC2)nc2c1c(=O)n(Cc1ccccc1Cl)c(=O)n2C,·,0.7,26.7,1.4,16.8,2.8
CCCCOc1ccc(C(=O)Nc2ccc(N3CCN(C(C)=O)CC3)cc2)cc1,·,0.4,20.8,5.2,39.6,21.0
COc1ccc(C(NC(=O)c2c(F)c(F)c(F)c(F)c2F)c2ccccc2)cc1 (configuration not stated),67.1*,2.6,69.0*,-3.6,5.2,4.5
NC(=O)C1CCN(CC(O)COc2ccc(-c3ccccc3)cc2)CC1 (configuration not stated),4.3,0.1,-19.9,2.5,106.9*,-13.4
CCCn1nc(C(=O)Nc2ccc3nc(N4CCOCC4)sc3c2)ccc1=O,9.2,1.7,53.5*,·,25.1,17.6
Cc1ccc(S(=O)(=O)c2ncccc2[N+](=O)[O-])cc1,39.8,-0.3,52.9*,13.9,94.8*,28.9
COC(=O)c1ccc(COc2cccc3c2CCN(Cc2ccccc2)C3=O)o1,11.2,1.1,28.1,-4.2,35.0,3.2
CCCNC(=O)N[C@@H]1CC[C@@H](CC(=O)NC2CCCCC2)O[C@@H]1CO,4.3,·,·,·,·,·
CN1C(=O)S/C(=C\c2ccccc2OCc2ccc(C(=O)O)cc2)C1=O,6.4,-0.3,-23.8,2.7,4.4,-20.4

# Screening results: PubChem BioAssay, several laboratories
